Test results: PubChem BioAssay AID624296 (National Center for Advancing Translational Sciences (NCATS), 2012)
Hit rate of the full screen: of about 350,000 compounds, about 9,900 (2.8%) were called active. Another 15% or so got no clear call; they are omitted. The sample holds actives, similar compounds and a random draw of the others, so the mix is not that of the screen. A number with no mark means an inactive call. Calls follow the shape of the dose curve; as a rule, active = well fitted activation curve with a large enough effect; inconclusive = small, poorly fitted or top-dose-only effect; inactive = no such curve, though single readings can be large or run the other way.

test: A quantitative high throughput screen for small molecules that induce DNA re-replication in MCF 10a normal breast cells.; also: nearly all actives have a fitted effect of over 50% in size; as to activity, positive = re-replication: % of control where 0% means no effect; conditions: MCF 10A DNA re-replication, Hoechst nuclear intensity, 48 h; series mostly up to 46.1 µM; activity, positive = re-replication: at the top concentration
Potency is read from the fitted curve at half-maximal effect.

Compound	activity, positive = re-replication	Potency
Cc1ccccc1NC(=O)Cn1c(=O)n(CC2CCCO2)c(=O)c2ccccc21 (centres undefined)	-2.54%	
NC(=S)N/N=C/c1ccc([N+](=O)[O-])cc1	-0.441%	
CC(C)(CNC(=O)c1ccc(Cl)c(S(=O)(=O)N2CCc3ccccc3C2)c1)N1CCOCC1		5.8 µM (active)
O=C(c1ccc2c(c1)C(=O)N(Cc1ccncc1)C2=O)N1CCN(S(=O)(=O)c2ccc(OC(F)(F)F)cc2)CC1	-6.6%	
O=C(COC(=O)c1cc(S(=O)(=O)N2CCOCC2)ccc1Cl)NCCc1ccccc1	16.1%	
CC(C)(C)NS(=O)(=O)NC(=O)C1=C(N2CCCC2)COC1=O	11.9%	
Cc1cc(/C=N/NC(=O)c2cccnc2)c(C)n1CC(C)C	-3.64%	
O=c1[nH]c(NCCO)nnc1Cc1ccc(Cl)cc1	-14.8%	
CCn1nc(C)c(NC(=O)/C=C/c2ccc(OC)c(COc3ccc(Br)cc3)c2)c1C		8.2 µM (active)
O=S(=O)(Cc1ccc(Cl)cc1Cl)c1ccc(Cl)cc1		0.651 µM (active)
O=C1C(=O)N(c2ccccc2)C(c2ccccc2)C1c1ccccc1 (centres undefined)	21.6%	
Cc1ccc(S(=O)(=O)N(C)c2ccc(OCC(=O)OCc3ccc(C#N)cc3)cc2)cc1	-2.84%	
NNc1nc2c(Cl)cccc2s1		16.4 µM (active)
Cc1nnc(N/N=C/c2cccs2)[nH]c1=O	-2.78%	
COc1ccc(CNC(=O)COC(=O)C2=Cc3ccccc3OC2)cc1		18.4 µM (active)
O=C(CNC(=O)c1ccco1)NNC(=O)c1ccc(Br)cc1	-8.12%	
Cn1c(SCC(=O)Nc2ccc(N3CCOCC3)cc2)nnc1C(F)(F)F	0.0691%	
O=c1ccc(S(=O)(=O)N2CCCC2)cn1Cc1nc(-c2ccccc2)no1	6.01%	
COc1cccc(C(=O)c2cc3ccc(O)cc3oc2=O)c1	11.9%	
Cc1ccc(-c2cc(=O)c3ccc(Cl)cc3[nH]2)cc1	-6.12%	
O=C(COC(=O)/C=C/c1cccc(Cl)c1)NCc1cccs1	6.71%	
O=C(Nc1ccccc1-c1ccccc1)c1cccs1	-3.72%	
COc1ccc(CN2CN(C(C)C)CSC2=S)cc1		5.17 µM (active)
COc1ccc(/C=C/C(=O)OCC(=O)N2CCN(S(=O)(=O)c3ccc(C)cc3C)CC2)cc1OC	8.11%	
O=C(Cc1ccc(Br)cc1)N1CCN(c2ccccn2)CC1	24.3%	
CC(C)c1ccc(OCC(O)CN2CCN(c3ccccn3)CC2)cc1 (centres undefined)		16.4 µM (active)

Compound	activity, positive = re-replication	Potency
Cc1ccc(C(=O)Nc2sc(Cc3ccc4c(c3)OCO4)c(C)c2C(N)=O)cc1		4.11 µM (active)
CCN1CCN(CCNC(=O)c2ccc3c(c2)NC(=O)/C(=C\c2ccc(OC)c(OC)c2)S3)CC1	1.79%	
CN(C(=O)CSc1nnc(-c2ccc3c(c2)OCO3)o1)C1CCS(=O)(=O)C1 (centres undefined)	-9.07%	
CNC(=O)c1ccc(NC(=O)c2cccc(C(F)(F)F)c2)cc1	-36.1%	
O=C(O)/C=C/c1ccc2c(c1)OCCO2	13.8%	
Cc1cccc(C(=O)OCC(=O)NC(C)C2CC3CCC2C3)c1O (centres undefined)	-1.59%	
COc1ccc(S(=O)(=O)N2CCOCC2)cc1NC(=O)CC1CC2CCC1C2 (centres undefined)	-6.11%	
COc1ccc(-c2nnc(-c3ccc4ccccc4c3)o2)cc1	1.89%	
COc1cccc(NC(=O)CN(C)CC(=O)Nc2ccc3c(c2)CCC3)c1		0.651 µM (active)
CC(C)c1ccc(S(=O)(=O)N2CCN(C(C)C(=O)NC3CCCC3)CC2)cc1 (centres undefined)	18.7%	
Cc1sc(NC(=O)C2=COCCO2)c(C#N)c1C	1.25%	
S=C(Nc1ccccc1)Nc1ccc2ccccc2c1	18.6%	
C=CCN1C=C(C(=O)c2ccccc2)C(=O)CC1	-10.9%	
CN(C)CCNC(=O)c1ccc(Cl)c2cc3ccccc3nc12	12%	
COc1ccc(CNC(=O)COc2ccccc2C(=O)c2cnn(-c3ccccc3)c2)cc1OC		13 µM (active)
Cc1cccc(NC(=O)/C(=C\c2ccco2)NC(=O)c2ccccc2)c1	4.86%	
CCS(=O)(=O)Nc1ccc(C2=NN(C(C)=O)C(c3cccs3)C2)cc1 (centres undefined)		9.2 µM (active)
Cc1noc(C)c1S(=O)(=O)N(C)C[C@H]1Oc2ccc(NC(=O)C3CCCCC3)cc2C(=O)N([C@H](C)CO)C[C@@H]1C	26.5%	
Cc1noc(C)c1C(=O)OC(C)C(=O)Nc1ccc2c(c1)OCO2 (centres undefined)	-1.99%	
Cc1ccnc(SCC(=O)Nc2cccc(S(=O)(=O)N3CCOCC3)c2)n1	-9.8%	
C=CC[C@@H](CC(=O)N[C@@H](CO)Cc1ccccc1)C(=O)N[C@H](COC(=O)[C@H](CC=C)CC(=O)OC(C)(C)C)Cc1ccccc1	-10.2%	
CCc1ccc(CNC(=O)C2CC(=O)N(CCc3ccc(C)cc3)C2)cc1 (centres undefined)	-6.43%	
CCCCNCCS(=O)(=O)NCc1ccccc1	6.56%	
CC1CCCCC1NC(=O)NC(=O)COC(=O)C1=NN(c2ccccc2)C(=O)CC1 (centres undefined)	3.38%	
CCSc1nc2sc3c(c2c(=O)n1-c1ccc(C)cc1)CCN(C)C3		18.4 µM (active)
CC(C)[C@@H](C(=O)OCC(=O)c1ccc2c(c1)NC(=O)CO2)N1C(=O)c2ccccc2C1=O	14.5%	

Compound	activity, positive = re-replication	Potency
O=C1C=C(NS(=O)(=O)c2ccccc2)C(=O)c2ccccc21	7.8%	
O=C(CN1C(=O)NC(Cc2c[nH]c3ccccc23)C1=O)Nc1ccccc1C(F)(F)F (centres undefined)	3.41%	
O=C(Nc1ccc(CN2CCOCC2)cc1)c1cc(Cl)ccc1Cl	14.9%	
C=CCSc1nsc(NC(=O)Nc2cccc(C(C)=O)c2)n1	4.65%	
COc1ccccc1C1=CC(=O)CCC1	4.21%	
CCOCc1c(C(=O)N2CCN(Cc3ccc(Br)s3)CC2)oc2ccccc12	12.6%	
Cc1c(C(C)CCCO)oc(=O)c2c1Oc1c(C)c(C(C)C[C@@H](C)O)oc(=O)c1C2 (some centres undefined)	-16.4%	
CCS(=O)(=O)Nc1cccc(-c2cc(-c3ccccc3)c3cc(C)ccc3n2)c1		14.6 µM (active)
CCOc1ccc(S(=O)(=O)NCC2CCCO2)cc1 (centres undefined)	-5.07%	
c1ccc(CNc2ncnc3[nH]ncc23)cc1	7.58%	
COc1cc(C(c2c(NC(=O)c3ccco3)sc(C)c2C)N2CCOCC2)cc(OC)c1OC (centres undefined)	16.7%	
Cn1nc(-c2ccccc2)c(CO)c1Sc1ccccc1	2.31%	
COc1ccc(CCNC(=O)COC(=O)c2ncc(Cl)c(Cl)c2Cl)cc1OC	-0.637%	
O=C(NCCN1CCOCC1)c1ccc(/C=C2\Sc3ccccc3N(Cc3ccc(F)cc3)C2=O)cc1		18.4 µM (active)
O=C(CSc1nc2ccccc2[nH]1)Nc1nc(-c2ccccc2)c(-c2ccccc2)o1	0.359%	
O=C(CN1C(=O)NC2(CCCCCCC2)C1=O)NCc1ccc(F)cc1	15.7%	
COc1ccc(-c2nc3c(s2)CCc2onc(-c4ccc(Br)cc4)c2-3)cc1	-16.8%	
CCOC(=O)CSc1nnc(NC(=O)c2cccc(S(=O)(=O)N3CCCC3)c2)s1	1.71%	
COc1cccc(C2=CC(=O)C[C@H](c3ccc(OC)c(OC)c3)C2)c1	-1.75%	
CSc1ccc(Cl)c(C(=O)OCC(=O)N2CCNC2=O)c1	-3.13%	
O=C(CN1CCN(c2nc(-c3ccccc3)cs2)CC1)NCc1ccc2c(c1)OCO2		11.6 µM (active)
C[C@H](CO)N1C[C@H](C)[C@@H](CN(C)Cc2ccc(-c3ccccc3)cc2)Oc2ccc(NC(=O)Cn3cnnn3)cc2C1=O	4.97%	
COc1ccc2nc(Nc3nc(-c4ccncc4)cs3)sc2c1	7.45%	
CCOC(=O)C1CCN(C(=O)c2cccc(S(=O)(=O)N(CC)c3ccccc3)c2)CC1	3.93%	
CC(=O)NCCC(=O)Nc1nc(C)c(Cc2ccc3c(c2)OCO3)s1	6.4%	
O=S(=O)([N-]c1nc2ccccc2nc1-[n+]1ccc(Cc2ccccc2)cc1)c1ccc(Br)s1		9.2 µM (active)

Compound	activity, positive = re-replication	Potency
O=C1CC[C@@H]2CC3(C[C@@H]4CCN1[C@H]24)Nc1cc([N+](=O)[O-])ccc1NC3=NC1CCCCC1 (some centres undefined)	-22.4%	
CC(=O)Nc1ccc(C(=O)Nc2cc(S(=O)(=O)N3CCOCC3)ccc2N2CCOCC2)cc1	-7.14%	
Cc1ccc(NC(=O)c2cc3ccccc3o2)cc1	0.598%	
Cc1nn(Cc2ccccc2)c2c1C(c1ccccc1)C(C#N)=C(N)O2 (centres undefined)	-2.92%	
CC(C)(C)[C@H]1C=C(C(=O)NCc2ccccc2)O[C@@H](OCc2ccc(CO)cc2)C1	-23.1%	
COc1cc(C(=O)OCc2cc(=O)n3ccsc3n2)ccc1OC(C)C	1.85%	
Nn1c(SCC(=O)Nc2ccc3c(c2)CCC3)nnc1C1CC1	-0.587%	
CCN1CCC2(CC1)N=C(c1ccc(F)cc1)C(=S)N2C(=O)c1ccc(C)cc1		13 µM (active)
Cc1ccc(OCCOCCOc2ccc(Br)cc2/C=N\NC(=O)c2ccncc2)cc1		20.6 µM (active)
CCOC(=O)c1c(NC(=O)CNC2CCCc3ccccc32)sc(C(N)=O)c1C (centres undefined)		16.4 µM (active)
Cc1ccc(Nc2nnc(SC(C)C(=O)NC3CC3)s2)cc1 (centres undefined)	-7.06%	
CCOc1cc(-c2cc(-c3ccc(NC(C)=O)cc3)nc(N)c2C#N)ccc1O		18.4 µM (active)
Cc1ccc(-n2c(O)c(C=Nc3ccc(S(=O)(=O)Nc4ncccn4)cc3)c3ccccc3c2=O)cc1C	-2.8%	
O=C(COC(=O)COc1ccccc1F)Nc1cccc(S(=O)(=O)N2CCCCC2)c1	-4.89%	
CC(=O)Nc1ccc(N2CCOCC2)c(C(=O)Nc2cccc(C)c2)c1	0.446%	
COc1cc(NC(=O)COC(=O)c2cc(S(=O)(=O)N3CCOCC3)ccc2F)cc(OC)c1	3.72%	
CSc1ncccc1C(=O)Nc1ccc2c(c1)OCO2	2.63%	
Cc1ccsc1C(=O)NC1CCCCC1C (centres undefined)	4.61%	
O=C(O)c1cccc(S(=O)(=O)N2CC=C(c3ccccc3)CC2)c1	8.48%	
Cc1cc(C)n(CC(O)CN(c2ccccc2)S(=O)(=O)c2ccc3ccccc3c2)n1 (centres undefined)	3.27%	
Cn1c(=O)[nH]c2c(c(C(=O)O)nn2C)c1=O	0.839%	
CCc1ccccc1OCC(=O)Nc1ccc(C)c(S(=O)(=O)N2CCCCCC2)c1	3.74%	
O=C(Nc1nnc(CCc2ccccc2)s1)C1CCCO1 (centres undefined)	-6.69%	
CC(OC(=O)Cc1ccc(F)cc1)C(=O)N1CCc2ccccc21 (centres undefined)	3.1%	
COc1ccc(C(=O)COC(=O)c2c(C)noc2C)cc1Cl	-7.07%	
COc1cc2c(cc1OC)C(c1ccc(C)o1)CC(=O)N2 (centres undefined)	-6.53%	
